Assay results reported in the supplement of paper PMC9694430.
Several values for one entry are separate records, joined by “and”; a condition that tells them apart may be missing. Equal entries are not always repeated.

How the values were obtained:
Experiment in all cases: thermal shift delta Tm vs DMSO control; higher = stronger stabilization (binding)
Details in all cases: 12.5 µM; protein concentration 2 µM
LOC_OS02G45750-cb003 = tested on: LOC_OS02G45750-cb003
In short: (§1)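 Heating from 25°C to 95°C at 0.05°C/s, fluorescence was recorded for 19.5 μl wells of 2 μM E. coli-expressed, purified rice kinase domain in 100 mM potassium phosphate pH 7.5, 150 mM NaCl, 10% glycerol and 5 × SYPRO Orange with compound in DMSO. Boltzmann fits gave melting temperatures for this differential scanning fluorimetry assay. The shift reported is the mean of three replicates against the DMSO-only protein.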

LOC_OS02G54510-cb004 = tested on: LOC_OS02G54510-cb004
In short: as §1

LOC_OS03G04050-cb001 = tested on: LOC_OS03G04050-cb001
In short: as §1

LOC_OS03G12390-cb001 = tested on: LOC_OS03G12390-cb001
In short: as §1

LOC_OS03G27990-cb004 = tested on: LOC_OS03G27990-cb004
In short: as §1

LOC_OS03G50450-cb001 = tested on: LOC_OS03G50450-cb001
In short: as §1

LOC_OS03G50810-cb003 = tested on: LOC_OS03G50810-cb003
In short: as §1

LOC_OS04G35114-cb001 = tested on: LOC_OS04G35114-cb001
In short: as §1

LOC_OS04G38480-cb003 = tested on: T1, LOC_OS04G38480-cb003
T1 sequence (whole entry): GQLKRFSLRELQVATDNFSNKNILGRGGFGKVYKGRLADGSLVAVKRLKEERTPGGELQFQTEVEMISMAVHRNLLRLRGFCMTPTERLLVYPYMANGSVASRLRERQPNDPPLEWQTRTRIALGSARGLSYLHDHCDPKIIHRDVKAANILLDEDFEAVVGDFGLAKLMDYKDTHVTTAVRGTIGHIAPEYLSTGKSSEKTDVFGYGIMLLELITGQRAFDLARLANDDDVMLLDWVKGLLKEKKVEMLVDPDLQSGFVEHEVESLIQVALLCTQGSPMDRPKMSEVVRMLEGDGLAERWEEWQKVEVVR
In short: as §1

LOC_OS04G41100-cb001 = tested on: T2, LOC_OS04G41100-cb001
T2 sequence (whole entry): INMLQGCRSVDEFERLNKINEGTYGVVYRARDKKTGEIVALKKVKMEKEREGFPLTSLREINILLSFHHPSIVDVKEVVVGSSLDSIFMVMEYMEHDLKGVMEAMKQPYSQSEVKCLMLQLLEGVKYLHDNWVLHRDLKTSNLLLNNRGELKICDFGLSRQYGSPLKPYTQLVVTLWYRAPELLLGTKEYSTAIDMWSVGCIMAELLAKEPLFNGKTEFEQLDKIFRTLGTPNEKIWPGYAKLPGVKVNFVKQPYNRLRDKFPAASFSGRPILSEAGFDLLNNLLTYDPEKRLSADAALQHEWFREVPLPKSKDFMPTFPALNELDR
In short: as §1
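Further: purified Escherichia coli-expressed rice kinase domain construct.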

SMILES	thermal shift delta Tm (LOC_OS02G45750-cb003)	thermal shift delta Tm (LOC_OS02G54510-cb004)	thermal shift delta Tm (LOC_OS03G04050-cb001)	thermal shift delta Tm (LOC_OS03G12390-cb001)	thermal shift delta Tm (LOC_OS03G27990-cb004)	thermal shift delta Tm (LOC_OS03G50450-cb001)	thermal shift delta Tm (LOC_OS03G50810-cb003)	thermal shift delta Tm (LOC_OS04G35114-cb001)	thermal shift delta Tm (LOC_OS04G38480-cb003)	thermal shift delta Tm (LOC_OS04G41100-cb001)
O=C1Cc2c([nH]c3ccc(Br)cc23)-c2ccccc2N1 [Kenpaullone]	6.87 °C	1.11 °C	0.51 °C	5.47 °C	2.21 °C	0.9 °C	2.26 °C	4.7 °C	2.14 °C	2.07 °C
O=C(NC1CCNCC1)c1n[nH]cc1NC(=O)c1c(Cl)cccc1Cl	0.66 °C and 1.33 °C	0.11 °C and 0.36 °C	0.15 °C and 0.29 °C	0.1 °C and 0.19 °C	0.04 °C and 0.36 °C	0.11 °C and 0.36 °C	0.29 °C and 0.51 °C	0.48 °C and 0.71 °C	0.07 °C and 1.75 °C	7.15 °C and 7.57 °C
CNC(=O)c1cc(Oc2ccc(NC(=O)Nc3cc(C(C)(C)C)nn3-c3ccc4ncccc4c3)c(F)c2)ccn1 [Rebastinib (DCC-2036)]	12.3 °C	6.64 °C	0.59 °C	5.55 °C	0.52 °C	0.33 °C	5.06 °C	0.84 °C	2.8 °C	5.27 °C
Nc1nc(N)c(N=O)c(OCC2CCCCC2)n1	0.64 °C	0.21 °C	0.46 °C	3.99 °C	2.79 °C	0.35 °C	0.92 °C	1.13 °C	1.28 °C	0.59 °C
C[C@@H](Oc1cc(-c2cnn(C3CCNCC3)c2)cnc1N)c1c(Cl)ccc(F)c1Cl	5.46 °C	0.63 °C	0.35 °C	1.31 °C	0.48 °C	0.08 °C	2.49 °C	5.73 °C	3.79 °C	0.57 °C
C[C@H](NC(=O)/C(C#N)=C/c1cccc(Br)n1)c1ccccc1	-0.81 °C	-0.57 °C	0.05 °C	-2.64 °C	-2.84 °C	0.09 °C	-1.35 °C	-1.1 °C	0.59 °C	-0.11 °C
NC(=O)Nc1cc(-c2cccc(F)c2)sc1C(=O)N[C@H]1CCCNC1	1.81 °C	1.91 °C	0.72 °C	2.87 °C	3.23 °C	3.98 °C	4.12 °C	2.52 °C	2.65 °C	0.96 °C
CC1=C(C(=O)Nc2cc3cn[nH]c3cc2F)C(c2ccc(C(F)(F)F)cc2)CC(=O)N1 (stereo not given)	0.16 °C	0.13 °C	0.03 °C	0.32 °C	-0.07 °C	0.15 °C	0.56 °C	0.15 °C	0 °C	0.48 °C
O=C1Nc2ccc(CN3C(=O)CSC3=O)cc2/C1=C/c1cc(CN2CCOCC2)c[nH]1	2.91 °C	0.28 °C	0.58 °C	4.37 °C	0.63 °C	0.68 °C	2 °C	3.48 °C	3.05 °C	0.46 °C
c1cncc(CN2CCC(n3ncc4c(N5CCOCC5)nc(-c5ccc6[nH]ccc6c5)nc43)CC2)c1	0.03 °C	-0.13 °C	0.22 °C	-0.05 °C	0.01 °C	0.14 °C	0.65 °C	0.3 °C	0.67 °C	0.58 °C
O=C(O)c1ccc2c3c1cccc3c(=O)n1c3ccccc3nc21	3.28 °C	0.56 °C	0.18 °C	2.82 °C	0.62 °C	0.23 °C	0.91 °C	2.73 °C	2.31 °C	1.19 °C
O=c1cc(N2CCOCC2)oc2c(-c3cccc4c3sc3ccccc34)cccc12	1.11 °C	0.33 °C	0.66 °C	-0.18 °C	0.6 °C	0.91 °C	0.32 °C	0.58 °C	0.87 °C	-0.31 °C
CC1(C)CNc2cc(NC(=O)c3cccnc3NCc3ccncc3)ccc21 [Motesanib Diphosphate (AMG-706)]	-0.06 °C	1.49 °C	0.4 °C	-0.39 °C	0.2 °C	-0.1 °C	0.3 °C	0.51 °C	0.65 °C	0.6 °C
Cc1ccc(NC(=O)c2ccc(CN3CCN(C)CC3)cc2)cc1Nc1nccc(-c2cccnc2)n1 [Imatinib (STI571)]	1.17 °C	0.22 °C	0.47 °C	-0.05 °C	0.26 °C	0.4 °C	0.42 °C	0.92 °C	0.88 °C	0.5 °C
O=C(O)CCC(=O)Nc1ccc(Br)cn1 [Bikinin]	0.64 °C	0.11 °C	0.3 °C	0.13 °C	0.19 °C	0.33 °C	0.43 °C	0.74 °C	1.47 °C	0.42 °C
COc1ncc(-c2ccc3nccc(-c4ccnnc4)c3c2)cc1NS(=O)(=O)c1ccc(F)cc1F	1.38 °C	0.45 °C	0.9 °C	0.76 °C	0.69 °C	1.26 °C	1.09 °C	2.35 °C	1.39 °C	0.74 °C
CS(=O)(=O)c1cccc(CNc2nc(Nc3ccc4c(c3)CCC(=O)N4)ncc2C(F)(F)F)c1	10.4 °C	1.28 °C	0.17 °C	5.43 °C	1.28 °C	3.56 °C	4.21 °C	3.71 °C	2.37 °C	2.51 °C
CN1CCN(c2ccc(C(=O)Nc3n[nH]c4ccc(Cc5cc(F)cc(F)c5)cc34)c(NC3CCOCC3)c2)CC1 [Entrectinib (RXDX-101)]	8.16 °C	1.58 °C	0.06 °C	2.99 °C	0.44 °C	0.86 °C	7.06 °C	7.44 °C	2.7 °C	0.77 °C
O=C(NCCO)c1cccc(-c2cc(Nc3ccc(OC(F)(F)F)cc3)ncn2)c1	-1.95 °C	0.81 °C	0.63 °C	-0.13 °C	0.4 °C	0.68 °C	0.15 °C	0.49 °C	0.52 °C	0.56 °C
CC1(C)OCCn2c1nc1c(N3CCOCC3)nc(-c3cnc(N)nc3)nc12	-0.63 °C	0.42 °C	0.09 °C	-0.14 °C	0.19 °C	0.18 °C	0.33 °C	0.39 °C	0.75 °C	-0.13 °C
O=c1cc(-c2cccc3c2Sc2ccccc2S3)oc(N2CCOCC2)c1	0.06 °C	-0.02 °C	0.45 °C	0.59 °C	-0.19 °C	-0.07 °C	0.13 °C	-0.05 °C	1.71 °C	0.74 °C
